# D2 ag-1 = HTS Assay for Allosteric Agonists of the Human D2 Dopamine Receptor: Primary Screen for Agonists. D(2) dopamine receptor (Homo sapiens), P14416. HEK293 T-REx D2 cells, calcium flux agonist mode. activation, % at 2 µM. 340,000 compounds, 0.53% hits. AID 485358, 2010;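 active = activation over 3 SD above normal in the single-dose calcium agonist read, cut at about 30% in these data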; also: 0% is about no effect
# Target sequence (P14416 whole entry, looked up): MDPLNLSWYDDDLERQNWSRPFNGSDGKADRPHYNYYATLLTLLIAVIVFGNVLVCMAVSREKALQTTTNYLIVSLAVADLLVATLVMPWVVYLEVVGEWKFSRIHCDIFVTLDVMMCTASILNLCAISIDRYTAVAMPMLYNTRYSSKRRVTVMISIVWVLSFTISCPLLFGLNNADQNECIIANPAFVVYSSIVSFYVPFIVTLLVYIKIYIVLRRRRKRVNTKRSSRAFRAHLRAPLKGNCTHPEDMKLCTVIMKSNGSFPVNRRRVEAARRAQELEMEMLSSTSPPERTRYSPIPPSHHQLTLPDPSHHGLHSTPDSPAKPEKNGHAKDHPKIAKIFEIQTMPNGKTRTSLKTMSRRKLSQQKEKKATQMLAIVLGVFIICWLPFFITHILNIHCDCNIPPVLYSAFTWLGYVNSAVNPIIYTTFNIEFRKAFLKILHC
#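 HEK293 Trex D2 cells, tetracycline-induced, o/n 30 C 5% CO2; no-wash Ca dye, RT 30–90 min; 10-cycle baseline, 23 nl cpd added, kinetic Ca read 180 s; agonist hits = positive Ca response.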
# D2 PAM-1 = Beta-Arrestin HTS for Positive Allosteric Modulators of the Human D2 Dopamine Receptor: Potentiators; D(2) dopamine receptor (Homo sapiens), P14416; DiscoveRx D2 beta-arrestin cells, luminescence, 90 min; 100% = 57 uM dopamine signal; potentiation, % (concentration not given with the values); 360,000 compounds, 0.23% hits; AID 624464, 2012; in the data active = potentiation above about 50%; inconclusive = mostly about 30% to 49%
#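 D2 cells co-treated with compound plus 50 nM dopamine (EC20) for 90 min at 37 deg C to detect potentiation. Beta-arrestin recruitment was read as enzyme-fragment luminescence after 1 h at ambient temperature. Full response was set by 57 uM dopamine.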
# D2 PAM-2 = HTS Assay for Positive Allosteric Modulators of the Human D2 Dopamine Receptor: Primary Screen for Potentiators; potentiation, % at 10 µM; D(2) dopamine receptor (Homo sapiens), P14416; AID 485347, 2010; HEK293 T-REx D2, calcium flux, EC20 dopamine potentiation; 340,000 compounds, 0.34% hits;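 active = potentiation over 3 SD above the plate norm, cut at about 30% in these data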; also: 0% is about no effect
#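 Potentiation of an EC20 dopamine calcium response measured kinetically over 180 s, after a preceding 180 s compound-only read flagging agonists. Cells: inducible Hek293 Trex D2 line, 4000/well, cultured overnight at 30 C before dye loading.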
# Anesthetic bind = qHTS Assay for Identification of Novel General Anesthetics; 350,000 compounds, 0.074% hits; Potency, µM (series often up to 77.5 µM), inactives show top-dose activity change, negative = displacement, actives largely listed as inhibitors; apoferritin/1-aminoanthracene competitive binding, fluorescence; AID 485281, 2010; Ferritin light chain (Equus caballus), P02791; active = well fitted inhibition curve with a large enough effect; inconclusive = small, poorly fitted or top-dose-only effect; inactive = no such curve, though single readings can be large or run the other way; also: potency is read from the fitted curve at half-maximal effect; % is scaled to controls: 0 for no effect and ±100 for the full control effect; nearly all actives have a fitted effect of over 20% in size
#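 10 uM apoferritin + 50% sat. 1-AMA, PBS; cpd 10 min RT; Ex380/Em535 endpoint; normalized to free probe vs complex; 4-param Hill fit; propofol titration as pos. ctrl.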
# D2 antag = HTS Assay for Allosteric Antagonists of the Human D2 Dopamine Receptor: Primary Screen for Antagonists; D(2) dopamine receptor (Homo sapiens), P14416; HEK293 TREx D2 cells, calcium flux, dopamine EC80; inhibition, % at 10 µM; 340,000 compounds, 2% hits; in the data active = inhibition above about 30%; inactive = below that, where a call was filed; also: 0% is about no effect
#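 In this primary screen, negative modulation is detected by tracking calcium flux after an EC80 dopamine challenge in inducible HEK293 T-REx D2 cells preexposed to test compound for 180 s.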
# D2 ag-2 = Beta-Arrestin HTS for Positive Allosteric Modulators of the Human D2 Dopamine Receptor: Agonists; D(2) dopamine receptor (Homo sapiens), P14416; DiscoveRx PathHunter D2 beta-arrestin, luminescence, 90 min; 100% = 57 uM dopamine signal; activation, % (test concentration not listed); 360,000 compounds, 0.084% hits; AID 624465, 2012; in the data active = activation above about 40%; inconclusive = between about 15% and that limit
#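 DiscoveRx PathHunter D2 beta-arrestin cells (2,100/well) attached overnight, then compound-stimulated 90 min at 37 C in HBSS/10 mM HEPES/0.1% Tween-20 buffer; beta-galactosidase complementation read by luminescence after 1 h at ambient temperature. Dopamine 57 uM final (EC100) as control.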
# The depositor's hits bear a star; ? = inconclusive; . = not tested or not shown. Shown are actives, neighbours in structure and some others; about 2.5% of the full set was active somewhere.
SMILES,D2 ag-1,D2 PAM-1,D2 PAM-2,Anesthetic bind,D2 antag,D2 ag-2
CCC(C)c1ccccc1N1CC(C(=O)N2CCN(c3ccccc3)CC2)CC1=O (stereo unspecified),.,10,.,.,.,-1
COc1cccc(-n2cc(C(=O)OCc3ccc(Cl)cc3)c3ccccc3c2=O)c1,2,.,-2,-9%,.,.
COc1ccc(NC(=O)c2ccc(S(=O)(=O)N3CCCCCC3)cc2)c(OC)c1,-1,-3,6,-20%,-8,2
CC1CCN(C(=O)CCc2ccc(Oc3cc([N+](=O)[O-])cc([N+](=O)[O-])c3)cc2)CC1,.,84*,.,-16%,.,?
CC(=O)n1nc(-c2ccncc2)nc1SCC(=O)Nc1cccc(Cl)c1,-2,-12,2,-2%,-14,2
COc1ccc(F)c(CN2CCN(CCc3ccccc3)C(CCO)C2)c1 (stereo unspecified),1,-12,-5,-8%,-10,2
COc1ccc(-n2nc(C(N)=O)c(O)cc2=O)cc1,1,-3,-5,-3%,32*,3
Cc1ccc(O)c(NC2=C(Cl)C(=O)N(Cc3ccccc3)C2=O)c1,-1,-10,2,22µM*,1,1
Cc1cc(C)c(S(=O)(=O)N2CCN(C(=O)C(C)Cn3nc(C)nc3C)CC2)c(C)c1 (stereo unspecified),1,-9,12,3%,35*,3
O=C(COc1ccccc1O)c1cccs1,0,-15,-5,28µM*,-6,-5
COc1ccc(-c2cc3c(=O)n(CC(=O)NCCCN4CCC(Cc5ccccc5)CC4)ncn3n2)cc1,0,-56,-26,2%,89*,-5
CC1(c2ccccc2Cl)NC(=O)N(CC(=O)Nc2ccc(N3CCCCC3)cc2)C1=O (stereo unspecified),1,1,-8,.,35*,-3
Cc1ccc(S(=O)(=O)N(C(=O)c2ccncc2)c2ccc(OC(=O)c3ccncc3)c3ccccc23)cc1,0,24,12,-23%,-2,4
O=c1ccc(NS(=O)(=O)c2ccc(Cl)cc2)cn1Cc1ccc(Cl)c(Cl)c1,0,5,7,?,-9,2
CCOC(=O)C1(CCc2ccccc2)CCN(Cc2cccc3nccnc23)CC1,-1,-7,-24,-19%,65*,-4
N/C(=N\OC(=O)c1ccc(Cl)c([N+](=O)[O-])c1)c1ccccn1,5,?,36*,-6%,6,10
COc1ccccc1CNCC(=O)NCc1ccc(C)cc1,0,-27,-26,-10%,52*,-2
O=C(O)c1ccc(N=Cc2c(O)ccc3ccccc23)cc1,39*,3,-15,-23%,-5,6
Cc1cccc(N2CCN(c3ncnc4c3c(-c3ccccc3)cn4-c3ccccc3)CC2C)c1 (stereo unspecified),0,.,24,3%,.,.
Cc1nc(N)c(S(=O)(=O)c2ccccc2)c(Nc2ccc(Br)cc2)n1,-1,.,-8,3%,.,.
Cc1ccc(N2CCN(CC(O)COc3ccc([N+](=O)[O-])cc3)CC2)cc1 (stereo unspecified),0,-9,-14,-16%,10,3
Cn1c(CN2CCCC2)nc2cc(NS(=O)(=O)c3ccccc3)ccc21,-1,-30,-25,-13%,67*,-3
CCN(CC(=O)Nc1cc(Cl)ccc1C)C(=O)C1CC(=O)N(Cc2ccccc2)C1 (stereo unspecified),0,-13,-25,.,7,3
c1ccc(CNc2nc3ccccc3n3cnnc23)nc1,1,-2,0,40%,20,-1
CCS(=O)(=O)N1CCN(S(=O)(=O)c2ccccc2)CC1,0,-2,-5,-8%,-12,-2
